Test results from PubChem BioAssay AID1159580 (chemical genetic matrix, 2015).
In all, about 5,500 compounds went through this assay and about 2,000 (36%) were called active. Inconclusive results (about 18%) are left out. Cut-off read from the data, not from the text of the source: active = normalized growth mostly below about 0.91 (no sharp cut-off); inconclusive = no clear call, values can overlap the other calls; inactive = mostly above about 0.92. This is one part of the list.

Assay: chemical genetic growth profiling, strain panel (AID 1159580);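 note: tested at 20 µM; growth read once vehicle control cultures reached saturation at 30 °C; 1 = growth at the plate median or of vehicle wells; lower values mean less growth of the strain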
Settings: growth OD

Measured: normalized growth

CC[C@@H](C(=O)C(C)[C@@H](O)[C@H](C)CCc1ccc(C)c(O)c1C(=O)O)C1OC(CC)(C2CC[C@](O)(CC)[C@H](C)O2)C[C@@H]1C (some centres undefined)
active: S. cerevisiae deletion strains, locus YKL085W, strain MDH1 (second series), hits give low values 1.28 [resistant] | S. cerevisiae deletion strains, locus YKL085W, strain MDH1, hits give low values 1.28 [resistant] | S. cerevisiae deletion strains, locus YLL001W, strain dnm1, hits give low values 1.1 [resistant] | S. cerevisiae deletion strains, locus YMR231W, strain pep5, hits give low values 0.208 | S. cerevisiae deletion strains, locus YOR106W, strain vam3, hits give low values 0.557 | S. cerevisiae deletion strains, locus YOR270C, strain vph1, hits give low values 0.597
inactive: S. cerevisiae deletion strains, locus YJR043C, strain POL32, hits give low values 1.02 | S. cerevisiae deletion strains, locus YJR066W, strain TOR1, hits give low values 0.928 | S. cerevisiae deletion strains, locus YJR075W, strain HOC1, hits give low values 1.01 | S. cerevisiae deletion strains, locus YKL068W, hits give low values 1 | S. cerevisiae deletion strains, locus YKL160W, strain elf1, hits give low values 1.05 | S. cerevisiae deletion strains, locus YKL190W, strain CNB1, hits give low values 1 | S. cerevisiae deletion strains, locus YKR001C, strain vps1, hits give low values 1.04 | S. cerevisiae deletion strains, locus YKR026C, strain gcn3, hits give low values 1.07 | S. cerevisiae deletion strains, locus YKR091W, strain srl3, hits give low values 1.07 | S. cerevisiae deletion strains, locus YLL026W, hits give low values 1.06 | S. cerevisiae deletion strains, locus YLL041C, strain sdh2, hits give low values 1.05 | S. cerevisiae deletion strains, locus YLR027C, strain aat2, hits give low values 1.05 | S. cerevisiae deletion strains, locus YLR039C, strain RIC1, hits give low values 1.26 | S. cerevisiae deletion strains, locus YLR058C, strain SHM2, hits give low values 1.02 | S. cerevisiae deletion strains, locus YLR102C, strain apc9, hits give low values 1.03 | S. cerevisiae deletion strains, locus YLR113W, strain HOG1, hits give low values 0.964 | S. cerevisiae deletion strains, locus YLR221C, strain rsa3, hits give low values 1.06 | S. cerevisiae deletion strains, locus YLR258W, strain gsy2, hits give low values 1.06 | S. cerevisiae deletion strains, locus YLR262C, strain YPT6 (second series), hits give low values 1.08 | S. cerevisiae deletion strains, locus YLR262C, strain YPT6, hits give low values 1.34 | S. cerevisiae deletion strains, locus YLR268W, strain sec22, hits give low values 0.996 | S. cerevisiae deletion strains, locus YLR320W, strain mms22, hits give low values 1.05 | S. cerevisiae deletion strains, locus YLR330W, strain CHS5, hits give low values 1.04 | S. cerevisiae deletion strains, locus YLR342W, strain FKS1 (second series), hits give low values 0.97 | S. cerevisiae deletion strains, locus YLR342W, strain FKS1, hits give low values 1.05 | S. cerevisiae deletion strains, locus YLR357W, strain rsc2, hits give low values 1.12 | S. cerevisiae deletion strains, locus YLR370C, strain arc18, hits give low values 1.04 | S. cerevisiae deletion strains, locus YLR371W, strain rom2, hits give low values 1 | S. cerevisiae deletion strains, locus YLR384C, strain iki3, hits give low values 1.08 | S. cerevisiae deletion strains, locus YLR418C, strain cdc73, hits give low values 0.959 | S. cerevisiae deletion strains, locus YML016C, strain PPZ1, hits give low values 1.03 | S. cerevisiae deletion strains, locus YML032C, strain rad52, hits give low values 1 | S. cerevisiae deletion strains, locus YML120C, strain ndi1, hits give low values 1.07 | S. cerevisiae deletion strains, locus YML124C, strain tub3, hits give low values 1.03 | S. cerevisiae deletion strains, locus YMR058W, strain fet3, hits give low values 1.04 | S. cerevisiae deletion strains, locus YMR078C, strain ctf18, hits give low values 1.06 | S. cerevisiae deletion strains, locus YMR125W, strain sto1, hits give low values 1.08 | S. cerevisiae deletion strains, locus YMR129W, hits give low values 1.07 | S. cerevisiae deletion strains, locus YMR205C, strain PFK2, hits give low values 1.04 | S. cerevisiae deletion strains, locus YMR223W, strain ubp8, hits give low values 0.996 | S. cerevisiae deletion strains, locus YMR307W, strain GAS1, hits give low values 0.967 | S. cerevisiae deletion strains, locus YNL067W, strain RPL9B, hits give low values 1.02 | S. cerevisiae deletion strains, locus YNL071W, strain lat1, hits give low values 1.06 | S. cerevisiae deletion strains, locus YNL153C, strain GIM3, hits give low values 1.04 | S. cerevisiae deletion strains, locus YNL183C, strain NPR1, hits give low values 0.923 | S. cerevisiae deletion strains, locus YNL209W, strain ssb2, hits give low values 1.07 | S. cerevisiae deletion strains, locus YNL233W, strain BNI4, hits give low values 1.02 | S. cerevisiae deletion strains, locus YNL248C, strain rpa49, hits give low values 1.05 | S. cerevisiae deletion strains, locus YNL250W, strain rad50, hits give low values 0.997 | S. cerevisiae deletion strains, locus YNL271C, strain bni1, hits give low values 0.996 | S. cerevisiae deletion strains, locus YNL298W, strain CLA4, hits give low values 0.978 | S. cerevisiae deletion strains, locus YNL307C, strain MCK1, hits give low values 1.05 | S. cerevisiae deletion strains, locus YNL322C, strain KRE1 (second series), hits give low values 1.08 | S. cerevisiae deletion strains, locus YNL322C, strain KRE1, hits give low values 1.02 | S. cerevisiae deletion strains, locus YNR049C, strain mso1, hits give low values 1.07 | S. cerevisiae deletion strains, locus YNR052C, strain pop2, hits give low values 1.01 | S. cerevisiae deletion strains, locus YOL006C, strain TOP1, hits give low values 0.716 | S. cerevisiae deletion strains, locus YOL012C, strain htz1 1.09 | S. cerevisiae deletion strains, locus YOL147C, strain pex11, hits give low values 1.02 | S. cerevisiae deletion strains, locus YOR001W, strain rrp6, hits give low values 1.01 | S. cerevisiae deletion strains, locus YOR061W, strain CKA2, hits give low values 1 | S. cerevisiae deletion strains, locus YOR069W, strain VPS5, hits give low values 1.02 | S. cerevisiae deletion strains, locus YOR070C, strain gyp1, hits give low values 1.06 | S. cerevisiae deletion strains, locus YOR080W, strain dia2, hits give low values 1.06 | S. cerevisiae deletion strains, locus YOR083W, strain WHI5, hits give low values 1.07 | S. cerevisiae deletion strains, locus YOR136W, strain idh2, hits give low values 1.02 | S. cerevisiae deletion strains, locus YOR144C, strain elg1, hits give low values 1.02 | S. cerevisiae deletion strains, locus YOR184W, strain ser1, hits give low values 0.997 | S. cerevisiae deletion strains, locus YOR231W, strain MKK1, hits give low values 0.963 | S. cerevisiae deletion strains, locus YOR265W, strain rbl2, hits give low values 1.05 | S. cerevisiae deletion strains, locus YOR290C, strain snf2, hits give low values 1.06 | S. cerevisiae deletion strains, locus YOR316C, strain cot1, hits give low values 1.03 | S. cerevisiae deletion strains, locus YPL051W, strain arl3, hits give low values 0.944 | S. cerevisiae deletion strains, locus YPL078C, strain atp4, hits give low values 1.05 | S. cerevisiae deletion strains, locus YPL106C, strain sse1, hits give low values 1.09 | S. cerevisiae deletion strains, locus YPL240C, strain hsp82, hits give low values 1.06 | S. cerevisiae deletion strains, locus YPL256C, strain CLN2, hits give low values 0.982 | S. cerevisiae deletion strains, locus YPR119W, strain clb2, hits give low values 1.05 | S. cerevisiae deletion strains, locus YPR141C, strain kar3, hits give low values 1.02 | S. cerevisiae deletion strains, locus YPR163C, strain tif3, hits give low values 1.07 | S. cerevisiae deletion strains, locus YPR167C, strain met16, hits give low values 1.02 | S. cerevisiae deletion strains, strain wtn01, hits give low values 1.02 | S. cerevisiae strains, strain wild type, hits give low values 1.01
